About 83,000 compounds went through this panel and 20% of them were active in at least one assay; those are over-represented in the sample as a whole.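 48-hour exposure, single concentration, 96-well plates; percent growth endpoint where 0 means no net growth. Active: below 10.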 A number with no mark means an inactive call. The source made the active and inactive calls. *1 amine or outer side, *2 acyl side, *3 side chain or, on linkers, in order; H or OH if unused. Where a SMILES comes first, the peptide text is derived from it. Bridges are numbered along the chain shown (N, C = ends). Roman numbers before positions name the chains, in order. [ ]: non-standard residue; d: D form. Actinocin(1to9) = Cc1c2oc3c(C)ccc(C(=O)[*:2])c3nc-2c(C(=O)[*:1])c(N)c1=O; NMeV = CN[CH](C(=O)O)C(C)C; Sar = CNCC(=O)O
Tests used:
Test in all cases: NCI-60 one-dose screen, 48 h (100 = growth as untreated, 0 = no growth, -100 = all killed)
Conditions in all cases: 10 µM unless noted
T-47D breast = test system: T-47D breast
BT-549 breast = test system: BT-549 breast
MDA-MB-435 melanoma = test system: MDA-MB-435 melanoma
SW-620 colon = test system: SW-620 colon
MCF7 breast = test system: MCF7 breast
HCT-116 colon = test system: HCT-116 colon
HCC-2998 colon = test system: HCC-2998 colon
KM12 colon = test system: KM12 colon

SMILES | growth (T-47D breast) | growth (BT-549 breast) | growth (MDA-MB-435 melanoma) | growth (SW-620 colon) | growth (MCF7 breast) | growth (HCT-116 colon) | growth (HCC-2998 colon) | growth (KM12 colon)
O=S(=O)(O)c1cnccn1 | 78.6% | 95.3% | 105% | 112% | 98% | 86.5% | 102% | 98.9%
CC(=O)c1ccc2c(c1)CCc1ccccc1-2 | 97.8% | 104% | 100% | 102% | 90.2% | 96.6% | 109% | 109%
Cc1cc(I)nc2ccccc12 | 95.8% | 104% | 112% | 107% | 101% | 106% | 103% | 115%
O=C1CSC(=S)N1Cc1cccnc1 | 18.5% | 51.7% | 37% | 17% | 10.5% | 42.3% | 126% | 7.96% (active)
OC(c1cc(-c2ccc(Cl)cc2)nc2c(Cl)cccc12)C1CCCCN1 (centres undefined) | -82.9% (active) | 73.6% | -78.8% (active) | -86.2% (active) | -88.7% (active) | -28.8% (active) | -68.9% (active) | -89% (active)
CCOC(=O)c1[nH]c(C#N)c(C(=O)OCC)c1C | 96.6% | 109% | 94.4% | 103% | 103% | 103% | 103% | 107%
O=C(O)c1cccc2cccc(-c3c4ccc(=O)c(O)c-4oc4c(O)c(O)ccc34)c12 | 98.9% | 93.8% | 100% | 97.3% | 101% | 91.2% | 96.2% | 96%
CC(CSc1n[nH]c(=S)s1)c1ccccc1 (centres undefined) | 110% | 112% | 109% | 112% | 102% | 105% | – | 113%
Cc1cc(N/N=C/c2ccccn2)nc2ccccc12 | 24.1% | 15.1% | 29.6% | 18.5% | 14% | 17.6% | 24.7% | 24.5%
COc1cc(/C=C/C(=O)CC(=O)/C=C/c2ccc(O)c(OC)c2)ccc1O | 50.7% | 13.9% | 1.75% (active) | 23.1% | 17% | 0.952% (active) | -74.8% (active) | 0.643% (active)
CCC[CH2][Sn]1([CH2]CCC)[O]C2C(CO)OC(n3ccc(N)nc3=O)C2[O]1 (centres undefined) | -68.8% (active) | -85.2% (active) | -75.5% (active) | -77.1% (active) | -92.2% (active) | -73.6% (active) | -19.2% (active) | 7.12% (active)
Cc1cc(=O)oc2cc(O)cc(O)c12 | 90.5% | 101% | 94.7% | 92% | 98% | 90.5% | 111% | 111%
Cc1cc(C(=C2C=CC(=Nc3ccccc3)C=C2)c2ccc(Nc3ccccc3)cc2)ccc1N | -50.1% (active) | -88.9% (active) | -68% (active) | -70.4% (active) | -44.3% (active) | 0.559% (active) | -90.7% (active) | -89.2% (active)
CCCCCC[C@@H](O)C/C=C\CCCCCCCC(=O)OCCOC | 94.3% | 99% | 110% | 102% | 100% | 89.2% | – | 102%
O=[N+]([O-])c1cc(-c2ccccc2)c(O)c([N+](=O)[O-])c1 | 83.2% | 52.2% | 85.5% | 98.2% | 77% | 86.8% | – | 84.1%
[Cl-].[Rh+3].c1ccc(-c2ccnc3c2ccc2c(-c4ccccc4)ccnc23)cc1.c1ccc(-c2ccnc3c2ccc2c(-c4ccccc4)ccnc23)cc1.c1ccc(-c2ccnc3c2ccc2c(-c4ccccc4)ccnc23)cc1 | 50.4% | 42.9% | 72.5% | 99.2% | 63.3% | 87.3% | – | 59.3%
N#Cc1c2ccccc2nc2ccccc12 | 101% | 114% | 103% | 98.4% | 101% | 105% | – | 108%

SMILES | growth (T-47D breast) | growth (BT-549 breast) | growth (MDA-MB-435 melanoma) | growth (SW-620 colon) | growth (MCF7 breast) | growth (HCT-116 colon) | growth (HCC-2998 colon) | growth (KM12 colon)
Cc1cc(Br)c2nsnc2c1[N+](=O)[O-] | 25.1% | 45% | 21.1% | 33.6% | 10.1% | 26.3% | – | 9.82% (active)
O=C(/C=C/c1ccccc1)c1ccccc1O | 62.6% | 70.5% | 80.6% | 75.1% | 26.7% | 62.9% | 96.3% | 28.2%
CCCCCCCCCCCCNCCCc1ccccc1 | 54.9% | 85.9% | 100% | 46.1% | 25.4% | 20.4% | – | 27.2%
CCN(CC)CCNc1ccc([N+](=O)[O-])c2sc3ccccc3c(=O)c12 | 45.5% | 72% | 18.4% | -5.78% (active) | 8.95% (active) | 17.9% | 36.6% | 22.9%
O=C(c1ccccc1)C(Br)[N+](=O)[O-] (centres undefined) | 65.3% | 92.6% | 96% | 38.8% | 58.8% | 63% | 111% | 100%
O=C(CBr)c1ccc(OC(=O)c2ccccc2)cc1 | 95.7% | 105% | 106% | 88.4% | 92.5% | 75.6% | – | 106%
Cc1ccc(NC2=CC(=O)C(=O)c3ccccc32)cc1 | 21.1% | -41.1% (active) | -80.5% (active) | -19.6% (active) | -57.4% (active) | -26.9% (active) | 28.4% | 22.1%
O=C(c1ccc(O)c(Br)c1)c1ccc(O)c(Br)c1 | 106% | 100% | 118% | 109% | 117% | 101% | 105% | 99.2%
COc1cc(-c2ccc(-[n+]3nc(-c4ccc([N+](=O)[O-])cc4)nn3-c3ccc([N+](=O)[O-])cc3)c(OC)c2)ccc1-[n+]1nc(-c2ccc([N+](=O)[O-])cc2)nn1-c1ccc([N+](=O)[O-])cc1 | -34.2% (active) | 26.9% | -58.4% (active) | 2.63% (active) | -65% (active) | 6.85% (active) | 29.8% | 25.4%
Cn1ccc(=Nc2ccc(NC(=O)c3ccc(N=c4ccn(C)c5ccc([N+](=O)[O-])cc45)cc3)cc2)cc1 | 54.9% | 56.1% | 83.4% | 70.8% | 55.6% | 32.6% | – | 57.8%
O=C1c2ccccc2Cc2cccc(Cl)c21 | 92.8% | 93.3% | 120% | 112% | 96.1% | 97.4% | 81% | 106%
CCCCN(CCCC)CCCCCCCCCCO | 94.6% | 102% | 107% | 103% | – | 90.2% | 103% | 103%
CCN1CCCC(Nc2cc(C)nc(/N=C(/N)Nc3ccc(Cl)c(Cl)c3)n2)C1 (centres undefined) | -49.2% (active) | -59.5% (active) | -51.7% (active) | -59.3% (active) | – | -54.9% (active) | -71.5% (active) | –
CCC(C)C1NC(=O)C(NC(=O)c2c3nc4c(C(=O)NC5C(=O)NC(C(C)CC)C(=O)N6CCCC6C(=O)N(C)CC(=O)N(C)C(C(C)C)C(=O)OC5C)ccc(C)c4oc-3c(C)c(=O)c2N)C(C)OC(=O)C(C(C)C)N(C)C(=O)CN(C)C(=O)C2CCCN2C1=O (centres undefined) (I: TIP[Sar][NMeV] / II: TIP[Sar][NMeV]; ester I:1-I:C, II:1-II:C; linker I:N-II:N via Actinocin(1to9); configuration not given here) | -8.27% (active) | -41.6% (active) | -91.1% (active) | -20.8% (active) | -26.2% (active) | 0.361% (active) | – | -25.6% (active)
Clc1ccc(-n2ncc3c(NCCCN4CCOCC4)ncnc32)cc1 | 85.3% | 101% | 98.9% | 104% | – | 94.9% | 105% | 103%
O=C(c1ccccc1)c1cc2ccccc2oc1=O | 85.5% | 89.8% | 109% | 113% | – | 99.4% | 118% | 92.3%
